IL-1B inflam inh: qHTS for Inhibitors of Inflammasome Signaling: IL-1-beta AlphaLISA Primary Screen; THP-1 LPS/ATP IL-1B secretion, AlphaLISA, 16 h; hits give low values; activity change, % at 57.5 µM; 4.7% of 360,000 active; in the data active means activity change below about -50%; inconclusive means mostly about -30% to -49%
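THP-1 cells pretreated 1 hr with compounds (up to 57.5 uM final), then stimulated with LPS (250 ng/mL final) plus ATP (1.25 mM final); secreted IL-1B measured by AlphaLISA after 16 hr, decreased signal indicating inhibition.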
HT1080-NT tox: qHTS for induction of synthetic lethality in tumor cells producing 2HG: qHTS for the HT-1080-NT fibrosarcoma cell line | HT-1080-NT fibrosarcoma viability, CellTiter-Glo ATP luminescence, 48 h | Potency, µM (doses to about 46.1 µM), inactives show at the top dose activity, negative = less viability, hits mostly cytotoxic | 1.6% of 360,000 active | AID 686970, 2013;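 further: NT is the 2HG producing partner of a matched IDH1 knockdown line; potency means the concentration at half of the fitted maximal effect; 0% = DMSO-treated cells and -100% = media-only wells without cells; nearly all actives have a fitted effect of over 55% in size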
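Fibrosarcoma NT cells, 750 per well in 5% FBS RPMI, were exposed to compound for 48 hours. Viability: CellTiter-Glo luminescence.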
DT40 TDP1 no CPT: qHTS for Inhibitors of human tyrosyl-DNA phosphodiesterase 1 (TDP1): qHTS in cells in absence of CPT. DT40 Tdp1-/- hTDP1 cells, no CPT, ATP luminescence, 48 h. 15% of 420,000 active. Potency, µM (doses to about 46.2 µM), for inactives: at the top dose activity change, negative = growth inhibition, usual class: inhibitors; further: potency means the concentration at half of the fitted maximal effect; nearly all actives have a fitted effect of over 55% in size
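Seeded 400 DT40-hTDP1 cells/well (vehicle DMSO, no 20 nM CPT); pinned compounds; ≥48 hr at 37 °C; CellTiter-Glo luminescence as viability measure.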
HT1080 IDH1KD tx: qHTS for induction of synthetic lethality in tumor cells producing 2HG: qHTS for the HT-1080-IDH1KD cell line; HT-1080 IDH1 knockdown viability, ATP luminescence, 48 h; Potency, µM (doses to about 46.1 µM), for inactives: top-dose activity, negative = toxicity, most hits filed as cytotoxic; 2% of 360,000 active; AID 686971, 2013;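 further: potency means the concentration at half of the fitted maximal effect; 0% = DMSO wells and -100% = cell-free medium wells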
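Knockdown cells (IDH1KD HT-1080) received compounds 2 h after plating at 750 cells/well and were kept 48 h at 37 °C in 5% FBS RPMI. A CellTiter-Glo luminescence read gave % activity for curve fitting.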
DT40 TDP1 CPT: qHTS for Inhibitors of human tyrosyl-DNA phosphodiesterase 1 (TDP1): qHTS in cells in presence of CPT | chicken DT40 Tdp1-/-;hTDP1 cells + 20 nM CPT, ATP luminescence, 48 h | Potency, µM (highest dose often 46.2 µM), without a hit: at the highest dose activity change, negative = growth inhibition, usual class: inhibitors | 12% of 420,000 active; further: potency means the concentration at half of the fitted maximal effect; nearly all actives have a fitted effect of over 55% in size
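Chicken DT40 Tdp1-/- cells stably complemented with human TDP1 were seeded at 400 cells/well in medium containing 20 nM camptothecin, exposed to pin-transferred compounds, and grown at 37 °C for at least 48 hr. Viability was read as ATP luminescence.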
* hit, by the source's call; ? = inconclusive; nt = no result shown. Sampled rows, rich in hits. Any-hit rate of the full collection: about 19%. Unless noted, the call rests on the fitted dose curve; in most records, active means well fitted curve in the direction sought with a large enough effect; inconclusive means small, poorly fitted or top-dose-only effect, or another doubt; inactive means no such curve, though single readings can be large; an effect the other way counts as inactive or inconclusive. Unless noted, on the % scale 0 is the no-effect control and ±100 the full control effect.

SMILES | IL-1B inflam inh | HT1080-NT tox | DT40 TDP1 no CPT | HT1080 IDH1KD tx | DT40 TDP1 CPT
O=C(Cn1c(=O)oc2cc(S(=O)(=O)N3CCCC3)ccc21)NCc1ccccn1 | 1.3 | 4.0% | -26.0% | 7.0% | 0.9%
CN(C)S(=O)(=O)c1cccc(NC(=O)CSc2nc3ccccc3[nH]2)c1 | -61.0* | -16.2% | ? | ? | ?
CCC(C)(C)c1nnc(NC(=O)CCC2CCCCC2)s1 | 0.0 | 8.7% | -3.4% | 3.6% | -8.9%
O=C(Nc1cc(C(F)(F)F)ccc1Cl)C(Sc1cccc[n+]1[O-])c1ccccc1 (configuration not stated) | -95.6* | -2.7% | 4.61µM* | -7.4% | 4.61µM*
CC(C)c1nc(N2CCN(C(=O)c3ccco3)CC2)c(C#N)c2c1COC(C)(C)C2 | ? | ? | 20.6µM* | ? | 14.6µM*
Cc1ccc(S(=O)(=O)N2CCCC2)cc1C(=O)NCc1ccccn1 | 23.1 | 5.6% | -2.0% | 4.0% | 8.5%
CCC(C)NC(=O)c1sc2ncccc2c1-n1c(C)ccc1C (configuration not stated) | nt | nt | 25.9µM* | nt | 20.6µM*
CN1C(=O)/C(=C/c2ccc(OCc3ccccc3F)cc2)N(C)C1=S | 0.6 | -9.7% | -27.6% | 0.4% | ?
CC(Nc1nc(-c2ccc(F)cc2)cs1)c1nc2cc(Cl)c(N3CCCCC3)cc2n1CCOCCO (configuration not stated) | -75.3* | ? | 20.6µM* | ? | 16.4µM*
Cc1ccc(C2=NN3C(C2)c2ccccc2OC32C(=O)Nc3ccccc32)cc1 (configuration not stated) | -13.4 | ? | ? | ? | ?
CC1(C)CC(=O)C2=C(C1)Oc1ncn(CCCO)c(=N)c1C2c1ccccc1 (configuration not stated) | -15.4 | -1.8% | 2.4% | 2.4% | -13.3%
OC1(c2cccs2)CN(c2ccc(Br)cc2)C2=[N+]1CCCS2 (configuration not stated) | ? | ? | 14.6µM* | ? | ?
COC(=O)c1c(NC(C)=O)sc2c1CCCC2 | 17.4 | -7.0% | ? | -11.6% | -1.0%
Cc1ccc(C)c(-n2c(-c3ccncc3)n[nH]c2=S)c1 | 16.7 | 14.2% | -2.0% | 20.4% | 3.1%
CC(C)Cc1ccc(C(C)/C=C2/CCC(CN3CCCCC3)C2=O)cc1 (configuration not stated) | -106.2* | ? | 2.91µM* | ? | 2.91µM*
Cc1cccn2c(=O)c(/C=C(\C#N)c3nc4ccccc4[nH]3)c(Oc3ccc(C(C)(C)C)cc3)nc12 | nt | nt | -13.7% | nt | 5.1%
O=C(c1ccc(CS(=O)Cc2cccc(Cl)c2)o1)N1CCN(c2ccc(F)cc2)CC1 (configuration not stated) | -11.3 | -1.0% | 16.4µM* | -2.1% | ?
O=C(COc1ccc(Cl)cc1)Nc1ccc2nc(SCC(=O)N3CCOCC3)sc2c1 | nt | nt | 14.6µM* | nt | ?
N#CC(OC(=O)c1ccccc1)c1ccccc1 (configuration not stated) | 4.5 | 1.7% | -6.7% | 0.2% | -4.8%
O=C(CN1C2=NCCN2c2ccccc21)c1ccc(Br)cc1 | -25.3 | -25.8% | ? | -15.2% | ?
CCOC(=O)c1sc2nc(CSc3ccccc3)nc(NCCN(C)C)c2c1C | ? | 18.4µM* | ? | ? | 16.4µM*
COc1ccc(Cc2nc3ccc(C(=O)N4CCN(C)C(C)C4)cc3o2)cc1OC (configuration not stated) | -1.1 | -18.4% | 18.4µM* | -17.1% | ?
Cn1c(Oc2ccc(Cl)cc2)nc2c1c(=O)n(Cc1ccc(F)cc1)c(=O)n2C | nt | nt | -26.5% | nt | -1.8%
Fc1cccc2sc(Nc3nnc(-c4ccco4)o3)nc12 | 30.5 | -23.7% | 23.1µM* | -29.9% | ?
O=C(O)C1CCCCC1C(=O)NCc1ccc(Cl)c(Cl)c1 (configuration not stated) | 6.6 | 2.2% | ? | 0.4% | ?
O=C(Cc1c(F)cccc1Cl)Nc1nc2ccccc2s1 | -57.5* | -7.1% | ? | -7.7% | ?
CCOC(=O)c1sc(Nc2nc(C)cc(C)n2)nc1C | 30.7 | -4.7% | 6.51µM* | 0.9% | 7.31µM*

From PubChem BioAssay
